Here are results for eight compounds from PubChem BioAssay (NCATS).

Each structure is given as a SMILES string. A number with no mark means an inactive call. Results filed as inconclusive are left out. Active and inactive are the calls of the source. Unless noted, calls come from the whole dose curve; as a rule, active = well fitted curve in the direction sought with a large enough effect; inconclusive = small, poorly fitted or top-dose-only effect, or another doubt; inactive = no such curve, though single readings can be large; an effect the other way counts as inactive or inconclusive.

Experiment [1] in a line: P-glycoprotein substrates identified in KB-8-5-11 adenocarcinoma cell line, qHTS therapeutic library screen (AID 1346987). Note: nearly all actives have a fitted effect of over 65% in size. The gist of the method:
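Compounds are pinned in dose-response onto KB-8-5-11 cells (500 cells/well, colchicine-free medium) and left 72 h at 37 degree C. CellTiter-Glo luminescence then yields AC50 values.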

For experiment [2], the target named is Atrial natriuretic peptide receptor 2 (Homo sapiens) (UniProt P20594). Kind of experiment: Natriuretic polypeptide receptor (hNpr2) antagonism - Pilot subtype selectivity assay (AID 1347050; calls by dose curve). The gist of the method:
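Antagonist mode: compounds (LOPAC1280, seven 1:5 dilutions) added 30 min before 1 nM hNppC stimulation of hNpr2-HEK293 cGMP-sensor cells; luminescence read before and 20 min after agonist at ambient temperature.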

Experiment [3] is described as follows: NS1 protein of Zika virus - qHTS assay to identify small molecule inhibitors in human HEK 293 cells (AID 1347053). Note: series mostly up to about 46 µM; nearly all actives have a fitted effect of over 55% in size. The gist of the method: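 Read-out is a two-antibody TR-FRET for ZIKV NS1, normalized between uninfected cells and infected cells. Compound added 1 h before MR766 infection at MOI 0.5; human HEK 293 cells incubated 24 h, 37 C.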
The target in experiment [4] is Parathyroid hormone/parathyroid hormone-related peptide receptor (Homo sapiens) (UniProt Q03431). Put plainly: qHTS for PTHR1 Agonists: Optimization Screen against the NCGC LOPAC library (AID 1347079).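 Note: GloSensor cAMP luminescence in HEK-293 GP2 cells expressing human PTHR1 with IBMX.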 The procedure, abridged: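 HEK-293 GP2 cells, PTHR1 + GloSensor cAMP; 3000 cells/well, o/n. Luciferin + IBMX 0.5mM each (stock), 1 hr 37C. Cpd titration, 1 hr 37C. Lum after 15 min RT. Ctrl M-PTH(1-15) top 10uM.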
Sequence of Parathyroid hormone/parathyroid hormone-related peptide receptor (Homo sapiens) (Q03431 whole entry, looked up): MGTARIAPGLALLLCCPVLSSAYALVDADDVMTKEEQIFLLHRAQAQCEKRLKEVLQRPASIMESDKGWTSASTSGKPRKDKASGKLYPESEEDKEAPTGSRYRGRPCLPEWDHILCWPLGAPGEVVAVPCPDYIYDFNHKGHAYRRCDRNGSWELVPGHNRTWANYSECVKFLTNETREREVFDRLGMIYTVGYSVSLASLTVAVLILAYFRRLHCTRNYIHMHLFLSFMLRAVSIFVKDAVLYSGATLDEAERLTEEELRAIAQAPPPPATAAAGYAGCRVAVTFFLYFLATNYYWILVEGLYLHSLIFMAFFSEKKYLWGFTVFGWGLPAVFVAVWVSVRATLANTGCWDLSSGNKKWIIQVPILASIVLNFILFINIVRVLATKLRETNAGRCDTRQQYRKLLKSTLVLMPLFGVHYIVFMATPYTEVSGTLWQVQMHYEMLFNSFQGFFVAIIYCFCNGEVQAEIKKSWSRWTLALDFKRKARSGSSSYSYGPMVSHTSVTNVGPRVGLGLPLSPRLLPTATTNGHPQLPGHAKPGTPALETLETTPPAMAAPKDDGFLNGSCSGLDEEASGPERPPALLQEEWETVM

The nature of experiment [5]: qHTS of pediatric cancer cell lines to identify multiple opportunities for drug repurposing: Primary screen for DAOY cells (AID 1347090). Note: nearly all actives have a fitted effect of over 55% in size. Note: potency is the fitted concentration of half-maximal effect. The gist of the method:
(§1)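 Cell viability, CellTiter-Glo luminescence; 500-1,000 cells/well, 8- or 11-point titration, 48 h compound exposure at 37 degrees C, 5% CO2. Controls: DMSO neutral, bortezomib 2.3 µM final as positive.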

Experiment [6] is described as follows: qHTS of pediatric cancer cell lines to identify multiple opportunities for drug repurposing: Primary screen for SJ-GBM2 cells (AID 1347091). Note: potency is the fitted concentration of half-maximal effect. The procedure, abridged: as §1
(In general: qHTS replaces the single test concentration by a dilution series.)

Experiment [7] is described as follows: qHTS of pediatric cancer cell lines to identify multiple opportunities for drug repurposing: Primary screen for A673 cells (AID 1347092). Note: nearly all actives have a fitted effect of over 45% in size. The gist of the method: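 Cells are plated, rested 5 h, dosed by pintool, incubated 48 h, then lysed with CellTiter-Glo and read by luminescence. DMSO is the neutral control; bortezomib at 2.3 uM final is the positive control.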

A short description of experiment [8]: qHTS of pediatric cancer cell lines to identify multiple opportunities for drug repurposing: Primary screen for SK-N-MC cells (AID 1347093). Note: series mostly up to about 46 µM. The gist of the method:
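Metabolically active cells were quantified by ATP-dependent luminescence (CellTiter-Glo, 15 min at room temperature) following 48 h treatment. Cells had been plated at 500-1,000 per well and settled for 5 h beforehand.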

A short description of experiment [9]: qHTS of pediatric cancer cell lines to identify multiple opportunities for drug repurposing: Primary screen for BT-37 cells (AID 1347094). Note: potency is the fitted concentration of half-maximal effect. The gist of the method: (§2)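 500-1,000 cells/well; 5 h pre-incubation 37 °C/5% CO2; compound pinned; 48 h; CellTiter-Glo, 15 min RT; luminescence. MIPE 11-pt from 0.78 nM, NPC 8-pt from 0.59 nM final. Bortezomib 2.3 µM final as positive control.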

Experiment [10] is described as follows: qHTS of pediatric cancer cell lines to identify multiple opportunities for drug repurposing: Primary screen for NB-EBc1 cells (AID 1347095). Note: potency is the fitted concentration of half-maximal effect. The procedure, abridged: as §2
The nature of experiment [11]: qHTS of pediatric cancer cell lines to identify multiple opportunities for drug repurposing: Primary screen for U-2 OS cells (AID 1347096). Note: nearly all actives have a fitted effect of over 50% in size. Note: potency is the fitted concentration of half-maximal effect. The procedure, abridged: (§3)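 Cells (500-1,000/well) rested 5 h, then received compounds for 48 h; metabolically active cells were measured by CellTiter-Glo luminescence. Final concentrations spanned up to 46 µM (MIPE, 11-point) or 0.59 nM-46 µM (NPC, 8-point) in primary screens, 11-point in follow-ups.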

Experiment [12] can be described thus: qHTS of pediatric cancer cell lines to identify multiple opportunities for drug repurposing: Primary screen for Saos-2 cells (AID 1347097). Note: nearly all actives have a fitted effect of over 40% in size. Note: potency is the fitted concentration of half-maximal effect. The gist of the method: as §2
Experiment [13] is described as follows: qHTS of pediatric cancer cell lines to identify multiple opportunities for drug repurposing: Primary screen for SK-N-SH cells (AID 1347098). Note: nearly all actives have a fitted effect of over 65% in size. Note: potency is the fitted concentration of half-maximal effect. The procedure, abridged: as §3
Experiment [14] in a line: qHTS of pediatric cancer cell lines to identify multiple opportunities for drug repurposing: Primary screen for NB1643 cells (AID 1347099). Note: nearly all actives have a fitted effect of over 50% in size. The procedure, abridged:
as §2

The nature of experiment [15]: qHTS of pediatric cancer cell lines to identify multiple opportunities for drug repurposing: Primary screen for LAN-5 cells (AID 1347100). The gist of the method:
as §3

Experiment [16] addresses T1, Tyrosine-protein phosphatase non-receptor type substrate 1 (Homo sapiens) + Leukocyte surface antigen CD47 (Homo sapiens) (UniProt P78324+Q08722). Put plainly: CD47-SIRPalpha protein protein interaction - LANCE assay qHTS validation (AID 1347057; active = well fitted curve in the direction sought with a large enough effect in the signal ratio, with a control signal flat, not every such curve was filed as active; the % refers to the signal ratio; note: series mostly up to about 38 µM). The procedure, abridged:
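Inhibition of soluble CD47/SIRPalpha ectodomain association by titrated compounds, measured as 665/615 nm time-resolved FRET ratio after sequential 30 min room-temperature incubations.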
Background: TR-FRET usually uses a lanthanide donor and a delayed reading to cut background.

Experiment [17] in a line: Natriuretic polypeptide receptor (hNpr1) antagonism - Pilot counterscreen GloSensor control cell line (AID 1347045; calls by dose curve; note: series mostly up to about 38 µM). The procedure, abridged:
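Control counterscreen: luciferase cGMP-biosensor HEK293 cells (no Npr1) received compound for 30 min at room temperature after GloSensor substrate loading. Luminescence was measured before and 20 min after soluble guanylyl cyclase activation by 50 uM nitroprusside.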
(Counterscreens check selectivity or assay interference.)

In experiment [18] the target is Atrial natriuretic peptide receptor 1 (Homo sapiens) (UniProt P16066). Kind of experiment: Natriuretic polypeptide receptor (hNpr1) antagonism - Pilot screen (AID 1347049; calls by dose curve;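 note: HEK293 cells with hNpr1 and GloSensor cGMP luciferase stimulated by 0.1 nM hNppA; agonist-evoked cGMP luminescence read 20 min after hNppA addition; series mostly up to about 58 µM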). The gist of the method:
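Receptor antagonism read as cGMP-dependent luminescence in hNpr1/pGS-40F HEK293 cells: pre-read after 30 min compound exposure, post-read 20 min after hNppA agonist at 0.1 nM final, all at room temperature, protected from light; A-71915 titration as control.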

A short description of experiment [19]: qHTS of pediatric cancer cell lines to identify multiple opportunities for drug repurposing: Primary screen for TC32 cells (AID 1347089). Note: nearly all actives have a fitted effect of over 60% in size. The gist of the method: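 Measured quantity: luminescence from CellTiter-Glo, reflecting metabolically active TC32 cells following 48 h of compound. Curves came straight from multi-point titrations, with 8 or 11 points in primary and 11 in confirmatory screening.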

The target of experiment [20] is T1, Tyrosine-protein phosphatase non-receptor type substrate 1 (Homo sapiens) + Leukocyte surface antigen CD47 (Homo sapiens). Put plainly: CD47-SIRPalpha protein protein interaction - Alpha assay qHTS validation (AID 1347059).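 Note: bead proximity luminescence from CD47 binding SIRPalpha after compound preincubation with SIRPalpha.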 The procedure, abridged:
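AlphaScreen signal between CD47-His (12.5 nM) and biotin-SIRPalpha (25 nM) soluble extracellular domains, bead-captured via Ni-NTA and streptavidin. Compounds, in 7-point titrations, met SIRPalpha 30 min before CD47; PBS pH 7.4 with 0.05% IGEPAL.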

T1 sequence (P78324 whole entry, looked up, the tested form may be a part): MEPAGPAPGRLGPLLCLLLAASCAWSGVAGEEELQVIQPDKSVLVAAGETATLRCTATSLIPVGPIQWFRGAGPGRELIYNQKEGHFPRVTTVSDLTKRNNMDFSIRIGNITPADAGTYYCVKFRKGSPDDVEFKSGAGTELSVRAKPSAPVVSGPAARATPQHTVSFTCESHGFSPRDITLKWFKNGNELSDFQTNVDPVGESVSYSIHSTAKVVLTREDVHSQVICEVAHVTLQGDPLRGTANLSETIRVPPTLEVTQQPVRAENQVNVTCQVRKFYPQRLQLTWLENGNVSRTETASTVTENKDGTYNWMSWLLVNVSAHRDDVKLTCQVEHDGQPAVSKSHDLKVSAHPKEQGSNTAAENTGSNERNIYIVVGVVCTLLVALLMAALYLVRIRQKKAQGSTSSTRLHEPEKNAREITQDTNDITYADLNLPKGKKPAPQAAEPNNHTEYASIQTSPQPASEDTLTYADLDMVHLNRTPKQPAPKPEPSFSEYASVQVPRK
T1 sequence (Q08722 whole entry, looked up, the tested form may be a part): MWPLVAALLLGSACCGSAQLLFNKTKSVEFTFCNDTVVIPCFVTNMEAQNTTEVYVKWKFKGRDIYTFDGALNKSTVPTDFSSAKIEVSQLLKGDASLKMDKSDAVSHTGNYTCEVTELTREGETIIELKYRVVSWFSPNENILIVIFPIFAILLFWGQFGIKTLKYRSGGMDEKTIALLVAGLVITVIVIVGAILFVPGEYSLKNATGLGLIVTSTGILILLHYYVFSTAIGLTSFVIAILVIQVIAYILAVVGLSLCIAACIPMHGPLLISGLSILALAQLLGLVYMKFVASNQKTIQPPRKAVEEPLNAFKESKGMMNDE
Sequence of Atrial natriuretic peptide receptor 2 (Homo sapiens) (P20594 whole entry, looked up): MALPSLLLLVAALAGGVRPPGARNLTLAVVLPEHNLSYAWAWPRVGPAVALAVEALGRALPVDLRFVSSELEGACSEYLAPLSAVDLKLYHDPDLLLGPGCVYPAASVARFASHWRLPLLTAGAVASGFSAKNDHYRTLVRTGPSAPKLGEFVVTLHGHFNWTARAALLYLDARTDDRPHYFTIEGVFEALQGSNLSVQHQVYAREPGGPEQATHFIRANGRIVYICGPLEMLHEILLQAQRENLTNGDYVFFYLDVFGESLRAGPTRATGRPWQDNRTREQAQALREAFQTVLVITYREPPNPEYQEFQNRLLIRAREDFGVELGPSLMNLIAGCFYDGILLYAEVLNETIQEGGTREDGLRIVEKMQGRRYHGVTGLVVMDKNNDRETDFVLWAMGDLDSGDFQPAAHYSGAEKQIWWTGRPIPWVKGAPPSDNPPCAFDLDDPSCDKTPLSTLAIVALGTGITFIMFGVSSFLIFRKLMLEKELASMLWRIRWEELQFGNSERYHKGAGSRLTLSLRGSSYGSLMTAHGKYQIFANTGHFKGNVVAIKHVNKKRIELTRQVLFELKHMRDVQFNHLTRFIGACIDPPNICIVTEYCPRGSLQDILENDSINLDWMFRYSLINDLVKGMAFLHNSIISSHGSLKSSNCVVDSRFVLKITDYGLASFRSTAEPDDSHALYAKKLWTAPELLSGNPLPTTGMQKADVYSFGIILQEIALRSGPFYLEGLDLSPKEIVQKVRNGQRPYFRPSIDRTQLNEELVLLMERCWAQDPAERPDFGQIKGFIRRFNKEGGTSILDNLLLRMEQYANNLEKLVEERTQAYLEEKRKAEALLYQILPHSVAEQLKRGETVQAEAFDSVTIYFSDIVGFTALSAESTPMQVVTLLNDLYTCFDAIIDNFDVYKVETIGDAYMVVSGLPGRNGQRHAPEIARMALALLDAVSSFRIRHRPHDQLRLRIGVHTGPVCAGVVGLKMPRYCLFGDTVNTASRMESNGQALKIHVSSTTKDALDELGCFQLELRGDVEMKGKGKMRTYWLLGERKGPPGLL
Sequence of Atrial natriuretic peptide receptor 1 (Homo sapiens) (P16066 whole entry, looked up): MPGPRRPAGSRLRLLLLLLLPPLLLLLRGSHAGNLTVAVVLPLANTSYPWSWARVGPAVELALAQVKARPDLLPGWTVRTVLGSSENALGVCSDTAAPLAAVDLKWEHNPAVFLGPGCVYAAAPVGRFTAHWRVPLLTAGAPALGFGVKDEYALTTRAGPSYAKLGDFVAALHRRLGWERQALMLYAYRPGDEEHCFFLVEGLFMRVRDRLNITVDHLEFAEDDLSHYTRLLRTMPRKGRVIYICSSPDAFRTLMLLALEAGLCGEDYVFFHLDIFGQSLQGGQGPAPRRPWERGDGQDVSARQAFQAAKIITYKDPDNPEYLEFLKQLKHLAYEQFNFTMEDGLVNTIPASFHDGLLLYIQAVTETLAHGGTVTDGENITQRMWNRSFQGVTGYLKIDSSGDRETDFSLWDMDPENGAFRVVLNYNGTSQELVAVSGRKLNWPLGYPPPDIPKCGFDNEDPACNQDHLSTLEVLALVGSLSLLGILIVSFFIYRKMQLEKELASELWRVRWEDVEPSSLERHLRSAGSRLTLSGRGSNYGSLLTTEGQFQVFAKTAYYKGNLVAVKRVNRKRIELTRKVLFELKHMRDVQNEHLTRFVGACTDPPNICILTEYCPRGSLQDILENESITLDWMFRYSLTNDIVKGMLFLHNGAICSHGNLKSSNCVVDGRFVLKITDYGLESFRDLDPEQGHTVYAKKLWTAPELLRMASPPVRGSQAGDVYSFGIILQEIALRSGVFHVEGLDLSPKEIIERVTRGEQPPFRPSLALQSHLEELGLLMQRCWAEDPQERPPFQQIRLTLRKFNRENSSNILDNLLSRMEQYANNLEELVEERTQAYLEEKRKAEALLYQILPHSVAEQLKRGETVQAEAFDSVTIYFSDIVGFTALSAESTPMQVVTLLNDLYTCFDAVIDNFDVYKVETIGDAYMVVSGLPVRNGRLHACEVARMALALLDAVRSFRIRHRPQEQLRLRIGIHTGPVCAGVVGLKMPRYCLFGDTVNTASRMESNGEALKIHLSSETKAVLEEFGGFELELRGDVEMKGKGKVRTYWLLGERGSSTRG

As for `CCCCCCCCCCCCCCCC(=O)NCCO`, the Potency entry in experiment [1], in experiment [2], in experiment [3], in experiment [4], in [5] and in [6] was “inactive” in each case. For the same compound, the Potency entry in [7], in experiment [8], in experiment [9], in experiment [10], in experiment [11] and in experiment [12] was “inactive” in each case. In addition, the Potency result in [13], in experiment [14] and in experiment [15] was “inactive” throughout.
For `CC(C)c1c(C(=O)Nc2ccccc2)c(-c2ccccc2)c(-c2ccc(F)cc2)n1CC[C@@H](O)C[C@@H](O)CC(=O)O`, the Potency entry in experiment [1], in experiment [3] and in experiment [15] was “inactive” throughout. In addition, in experiment [16], the result was inactive. Further, the Potency in [5] was 4.22 µM (active); in [6], 11.9 µM (active); in [9], 24.6 µM (active); in experiment [11] it was 21.1 µM (active); in [12], 0.841 µM (active); in experiment [13], 12.2 µM (active).
Consider `CC(C(O)c1ccc(O)cc1)N1CCC(Cc2ccccc2)CC1` (stereo unspecified), for which the Potency entry in experiment [1], in experiment [2], in experiment [3], in experiment [4], in [19] and in experiment [5] was “inactive” throughout. For the same compound, the Potency entry in experiment [6], in experiment [7], in experiment [8], in experiment [10], in experiment [11] and in experiment [12] was “inactive” throughout. Moreover, the Potency result in experiment [14] and in experiment [15] was “inactive” throughout. Besides, the outcome in experiment [17], in experiment [18] and in experiment [16] was inactive.
For `C[C@H]1O[C@@H](n2cc(F)c(=O)[nH]c2=O)[C@H](O)[C@@H]1O`, the Potency result in [1], in experiment [3], in experiment [19], in experiment [5], in experiment [6] and in experiment [7] was “inactive” each time. The Potency entry in [9], in [11], in experiment [12], in experiment [13], in experiment [14] and in experiment [15] was “inactive” each time. Moreover, the outcome in experiment [16] and in experiment [20] was inactive. Besides, the Potency in experiment [10] was 2.99 µM (active).
As for `Nc1ncnc2c1ncn2[C@@H]1O[C@H](CO)[C@@H](O)[C@H]1O`, the Potency result in experiment [1], in experiment [2], in [3], in experiment [4], in [5] and in experiment [6] was “inactive” throughout. In addition, the Potency entry in experiment [9], in experiment [10], in experiment [11], in experiment [12], in [14] and in experiment [15] was “inactive” in each case. For the same compound, the compound was classed as inactive in [17] and in [16].
Take `C[C@H](NC(CCc1ccccc1)C(=O)O)C(=O)N1CCC[C@H]1C(=O)O` (stereo partly specified): the Potency entry in experiment [1], in experiment [3], in experiment [19], in experiment [6], in experiment [7] and in experiment [9] was “inactive” in each case. For the same compound, the Potency entry in experiment [10], in [11], in experiment [12], in experiment [13], in [14] and in [15] was “inactive” throughout. Moreover, the outcome in experiment [16] was inactive.
On to `COc1ccc(Cl)cc1C(=O)NCCc1ccc(S(=O)(=O)NC(=O)NC2CCCCC2)cc1`, for which the Potency result in experiment [1], in experiment [2], in experiment [3], in experiment [4], in experiment [19] and in experiment [5] was “inactive” throughout. For the same compound, the Potency entry in experiment [6], in experiment [7], in experiment [9], in experiment [10], in experiment [11] and in experiment [12] was “inactive” each time. For the same compound, the Potency result in experiment [14] and in experiment [15] was “inactive” each time. The call in experiment [17] and in [16] was inactive.
Regarding `CCN(CC)CCOC(=O)C1(C2CCCCC2)CCCCC1`, the Potency entry in experiment [1], in experiment [2], in experiment [3], in experiment [4], in [5] and in experiment [7] was “inactive” in each case. Moreover, the Potency result in [11], in [14] and in experiment [15] was “inactive” throughout. The result in [17] and in experiment [16] was inactive.
